# Data published in PubChem BioAssay AID743279 (National Center for Advancing Translational Sciences (NCATS), 2014).
# In all, about 360,000 compounds went through this assay and about 17,000 (4.7%) were called active. Inconclusive results (about 5%) are left out. This is one part of a sample in which actives are shown more often than they occur. Rule as the data show it: active = activity change below about -50%; inconclusive = mostly about -30% to -49%; inactive = weaker than that.
# Assay: qHTS for Inhibitors of Inflammasome Signaling: IL-1-beta AlphaLISA Primary Screen
# Conditions: THP-1 LPS/ATP IL-1B secretion, 16 h; at 57.5 µM, hits give low values
# In short: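 THP-1 cells pretreated 1 hr with compounds (up to 57.5 uM final), then stimulated with LPS (250 ng/mL final) plus ATP (1.25 mM final); secreted IL-1B measured by AlphaLISA after 16 hr, decreased signal indicating inhibition.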
# % is scaled to controls: 0 for no effect and ±100 for the full control effect.
row,SMILES,activity change
1,Cc1c(NC(=O)CSc2nnnn2-c2ccc(C(=O)O)cc2)c(=O)n(-c2ccccc2)n1C,22.1% (inactive)
2,CCOC(=O)c1nnn(-c2nonc2-n2cccc2)c1CN1CCOCC1,9.61% (inactive)
3,CC(C)C[C@H]1CNC(=O)C(=O)N1C[C@@H]1CCCN1C[C@H](Cc1ccccc1)N1C[C@H](CC(C)C)N(CC2CCCCCC2)C(=O)C1=O,0% (inactive)
4,CC(=O)Nc1ccc(S(=O)(=O)N2CCC(NC(=O)c3ccccc3)CC2)cc1,7.08% (inactive)
5,Cc1ccc(-c2nc(CSCC(=O)NC3CCN(Cc4ccccc4)CC3)c(C)o2)cc1,-64.8% (active)
6,Cc1ccc(-c2noc(CSc3nnc(-c4cccs4)n3C)n2)cc1,34.2% (inactive)
7,N#Cc1nc(Cc2cccc3ccccc23)oc1NCc1ccc2c(c1)OCO2,-53.4% (active)
8,Cc1ccc(NC2=C(Cl)C(=O)OC2OC(=O)c2ccccc2C)cc1 (stereo unspecified),-89.8% (active)
9,CCOC(=O)c1c(C)[nH]c(C)c1C(=O)COC(=O)/C=C/c1cccc([N+](=O)[O-])c1,-15% (inactive)
10,C=C(C)COc1ccc(-c2nc(N)ncc2-c2ccccc2OC)c(O)c1,-26.4% (inactive)
11,COc1cc(C)c(CN2CCN(C(=O)CCC(=O)c3ccc(C)s3)CC2)cc1OC,-4.16% (inactive)
12,CN=C(NC#N)NCCSCc1nc[nH]c1C,33.7% (inactive)
13,CCN1CCC2(CC1)N=C(c1ccc(F)cc1)C(=S)N2C(=O)c1ccc(C)cc1,-115% (active)
14,CN(/N=C/c1ccccc1)C(=S)c1ccccc1,1.93% (inactive)
15,Cn1ncc([N+](=O)[O-])c1C(=O)Nc1cc(Cl)ccc1Cl,-5.95% (inactive)
16,COc1cccc(CNS(=O)(=O)c2ccc3c(c2)N(C(C)=O)CCS3)c1,-9.03% (inactive)
17,CC(OC(=O)c1ccc2ccccc2n1)C(=O)c1ccccc1 (stereo unspecified),14.9% (inactive)
18,COc1ccccc1NC(=O)/C=C/C(N)=O,-100% (active)
19,CC(=O)Nc1ccc(C=CC(=O)c2ccc([N+](=O)[O-])cc2)cc1,1.95% (inactive)
20,COC(=O)C1=CN(Cc2ccc(OC)c(OC)c2)C=C(C(=O)OC)C1c1cccs1,17.5% (inactive)
21,CCc1cc(-c2nnn(CCC3COCCO3)c2CC)ccc1-c1cn(Cc2ccc3ccccc3c2)nn1 (stereo unspecified),52.6% (inactive)
22,CC(C)CN1C(=O)CN(S(C)(=O)=O)CC1(C)C(=O)NCc1ccccc1 (stereo unspecified),37.5% (inactive)
23,CCCCC(=O)N(C)c1c(CC)nc2c(OCc3ccc(S(C)(=O)=O)cc3)cccn12,28.1% (inactive)

row,SMILES,activity change
1,CCCCc1nccn1CCn1ccnc1CCCC,-1.41% (inactive)
2,Cc1cc(C(=O)NC2CCCc3c2cnn3-c2cccc(C)c2C)c(C)o1 (stereo unspecified),-7.02% (inactive)
3,COc1ccc(-c2cc3nc(NCCOc4ccccc4)ccn3n2)cc1,-17.4% (inactive)
4,CNS(=O)(=O)c1ccc(NC(=O)Nc2ccc3c(c2)OCO3)cc1,-52.3% (active)
5,CCOC1=C2[C@H]([C@H]3C(=O)N(c4ccccc4)C(=O)[C@H]3C1)[C@@H](c1ccccc1)N(S(=O)(=O)c1ccc(C)cc1)[C@H]2c1ccccc1,21.6% (inactive)
6,CN(C)CCOC(=O)C(c1ccccc1)C1(O)CCCC1 (stereo unspecified),-8.97% (inactive)
7,CC(=O)Nc1cncc(-c2ccccc2CO)n1,5.55% (inactive)
8,CCN(C(=O)Nc1cccc2ccccc12)c1ccccc1,12.7% (inactive)
9,CCOc1cc(-c2cc(-c3ccc(NC(C)=O)cc3)nc(N)c2C#N)ccc1O,-53.1% (active)
10,CN1CCn2cnc(C(=O)NCC(=O)OC(C)(C)C)c2C1=O,3.21% (inactive)
11,O=C(Nc1ccc(Cl)cc1)c1csc([C@@H]2O[C@H](CO)[C@H](O)[C@H](O)[C@H]2O)n1,17.3% (inactive)
12,Cc1cc(/C=C2/SC(=O)N(CC(=O)N3CCCC3)C2=O)ccc1N1CCOCC1,-23.5% (inactive)
13,COc1ccccc1NC(=O)Nc1nnc(Cc2ccc(F)cc2)s1,28.6% (inactive)
14,Cc1c(NC(=O)Nc2ccccc2Cl)sc(=S)n1C,-4.03% (inactive)
15,CCCNC(=O)CCc1c(C)nc2c(c(C)nn2-c2ccccc2)c1C,-2.57% (inactive)
16,CCC1CCCCN1C(=O)CSc1nc(C)cc(C)n1 (stereo unspecified),-6.03% (inactive)
17,NS(=O)(=O)c1ccc(NC(=O)COC(=O)c2c3c(nc4ccccc24)/C(=C\c2ccc4c(c2)OCO4)CCC3)cc1,-62.6% (active)
18,COc1ccc(/C=C(\C#N)C(=O)NCCCn2ccnc2)cc1,-1.26% (inactive)
19,CC(C)Nc1ncnc2c1ncn2[C@H]1CN(Cc2ccncc2)C[C@@H](CO)O1,22.2% (inactive)
20,O=C(O)c1ccc2c(c1)C(=O)N(c1ccc(/C=C/C(=O)c3ccccc3)cc1)C2=O,-154% (active)
21,CCC1C/C(=C/c2cccs2)C(=O)/C(=C/c2cccs2)C1 (stereo unspecified),-5.91% (inactive)
22,CCCCN1C(=O)C(CC(=O)NCc2cccs2)CC(C(=O)N2CCOCC2)=C1C (stereo unspecified),34.2% (inactive)
23,Cn1c(=N)n(CC(O)c2ccccc2)c2ccccc21 (stereo unspecified),35.9% (inactive)
